Laboratory results published in the supplement of paper PMC8728848.
This is one part of a sample in which the strongest signals are shown more often than they occur.

Tests used:
Assay in all cases: glycan array binding signal (z-score within array); higher = stronger binding
Conditions in all cases: glycan notation: IUPAC condensed, linker removed
[1] = biological target: Fuc(a1-2)Gal(b1-3)GalNAc(a1-3)[Fuc(a1-2)]Gal(b1-4)GlcNAc
Summary of the method: (§1)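 The binding signal is a Z-score computed within each array. Data were drawn from 3228 arrays in the Consortium for Functional Glycomics database, restricted to those with a known protein sequence. Scores were averaged over arrays of the same protein sequence at different concentrations or buffers, and over linkers, and negative values can be taken as non-binding.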

[2] = biological target: Fuc(a1-2)[Gal(a1-3)]Gal(b1-3)GlcNAc(b1-2)Man(a1-3)[Fuc(a1-2)[Gal(a1-3)]Gal(b1-3)GlcNAc(b1-2)Man(a1-6)]Man(b1-4)GlcNAc(b1-4)[Fuc(a1-6)]GlcNAc
Summary of the method: as §1

[3] = biological target: Fuc(a1-2)[Gal(a1-3)]Gal(b1-3)GlcNAc(b1-3)GalNAc
Summary of the method: as §1

[4] = biological target: Fuc(a1-2)[Gal(a1-4)]Gal(b1-4)GlcNAc
Summary of the method: as §1

[5] = biological target: Fuc(a1-2)[GalNAc(a1-3)]Gal(b1-3)GlcNAc(b1-6)GalNAc
Summary of the method: as §1

[6] = biological target: Fuc(a1-2)[GalNAc(a1-3)]Gal(b1-4)GlcNAc(b1-3)Gal(b1-4)GlcNAc
Summary of the method: as §1

[7] = biological target: Fuc(a1-3)[Gal3S(b1-4)]GlcNAc
Summary of the method: as §1

[8] = biological target: Gal(a1-3)Fuc(a1-2)Gal(b1-4)GlcNAc(b1-3)[Gal(a1-3)Fuc(a1-2)Gal(b1-4)GlcNAc(b1-6)]GalNAc
Summary of the method: as §1

[9] = biological target: Gal(a1-3)Gal(b1-4)GlcNAc(b1-2)Man
Summary of the method: as §1

[10] = biological target: Gal(a1-3)Gal(b1-4)GlcNAc(b1-2)Man(a1-3)[Gal(a1-3)Gal(b1-4)GlcNAc(b1-2)Man(a1-6)]Man(b1-4)GlcNAc(b1-4)GlcNAc
Summary of the method: as §1

[11] = biological target: Gal(a1-3)[Gal(a1-4)]Gal(b1-4)GlcNAc
Summary of the method: as §1

Gal(a1-4)Gal(b1-4)Glc = biological target: Gal(a1-4)Gal(b1-4)Glc
Summary of the method: as §1

Gal(a1-4)Gal(b1-4)GlcNAc = biological target: Gal(a1-4)Gal(b1-4)GlcNAc
Summary of the method: as §1

[12] = biological target: Gal(b1-3)GlcNAc(b1-3)Gal(b1-3)GlcNAc
Summary of the method: as §1

[13] = biological target: Gal(b1-3)GlcNAc(b1-3)Gal(b1-4)GlcNAc(b1-3)Gal(b1-4)GlcNAc(b1-2)[Gal(b1-3)GlcNAc(b1-3)Gal(b1-4)GlcNAc(b1-3)Gal(b1-4)GlcNAc(b1-6)]Man(a1-6)[Gal(b1-3)GlcNAc(b1-3)Gal(b1-4)GlcNAc(b1-3)Gal(b1-4)GlcNAc(b1-2)Man(a1-3)]Man(b1-4)GlcNAc(b1-4)[Fuc(a1-6)]GlcNAc
Summary of the method: as §1

[14] = biological target: Gal(b1-4)GalNAc(b1-3)[Fuc(a1-2)]Gal(b1-4)GlcNAc
Summary of the method: as §1

[15] = biological target: Gal(b1-4)GlcNAc(b1-2)Man(a1-3)[GlcNAc(b1-4)][Gal(b1-4)GlcNAc(b1-2)Man(a1-6)]Man(b1-4)GlcNAc(b1-4)GlcNAc
Summary of the method: as §1

[16] = biological target: Gal(b1-4)GlcNAc(b1-2)[Gal(b1-4)GlcNAc(b1-4)]Man(a1-3)[Gal(b1-4)GlcNAc(b1-2)[Gal(b1-4)GlcNAc(b1-6)]Man(a1-6)]Man(b1-4)GlcNAc(b1-4)GlcNAc
Summary of the method: as §1

[17] = biological target: Gal(b1-4)GlcNAc(b1-3)Gal(b1-4)GlcNAc(b1-3)Gal(b1-4)GlcNAc(b1-2)Man(a1-3)[Gal(b1-4)GlcNAc(b1-3)Gal(b1-4)GlcNAc(b1-3)Gal(b1-4)GlcNAc(b1-2)Man(a1-6)]Man(b1-4)GlcNAc(b1-4)GlcNAc
Summary of the method: as §1

[18] = biological target: Gal(b1-4)GlcNAc(b1-6)Gal(b1-4)GlcNAc
Summary of the method: as §1

Gal3S(b1-3)GalNAc = biological target: Gal3S(b1-3)GalNAc
Summary of the method: as §1

Gal3S(b1-3)GlcNAc = biological target: Gal3S(b1-3)GlcNAc
Summary of the method: as §1

Gal3S(b1-4)Glc = biological target: Gal3S(b1-4)Glc
Summary of the method: as §1

Gal3S(b1-4)Glc6S = biological target: Gal3S(b1-4)Glc6S
Summary of the method: as §1

Gal3S(b1-4)GlcNAc6S = biological target: Gal3S(b1-4)GlcNAc6S
Summary of the method: as §1

[19] = biological target: Gal3S(b1-4)[Fuc(a1-3)]GlcNAc6S
Summary of the method: as §1

Gal3S4S(b1-4)GlcNAc = biological target: Gal3S4S(b1-4)GlcNAc
Summary of the method: as §1

Gal3S6S(b1-4)GlcNAc = biological target: Gal3S6S(b1-4)GlcNAc
Summary of the method: as §1

Gal4S6S(b1-4)GlcNAc = biological target: Gal4S6S(b1-4)GlcNAc
Summary of the method: as §1

GalNAc(b1-4)GlcNAc6S = biological target: GalNAc(b1-4)GlcNAc6S
Summary of the method: as §1

[20] = biological target: GlcNAc(b1-2)Man(a1-3)[GlcNAc(b1-4)][GlcNAc(b1-2)Man(a1-6)]Man(b1-4)GlcNAc(b1-4)[Fuc(a1-6)]GlcNAc
Summary of the method: as §1

[21] = biological target: GlcNAc(b1-3)Gal(b1-4)GlcNAc(b1-3)GalNAc
Summary of the method: as §1

Kdn(a2-3)Gal(b1-3)GalNAc = biological target: Kdn(a2-3)Gal(b1-3)GalNAc
Summary of the method: as §1

[22] = biological target: Man(a1-3)[Man(a1-6)]Man(a1-6)[Man(a1-3)]Man(b1-4)GlcNAc(b1-4)GlcNAc
Summary of the method: as §1

[23] = biological target: Man(a1-3)[Man(a1-6)]Man(b1-4)GlcNAc(b1-4)[Fuc(a1-6)]GlcNAc
Summary of the method: as §1

[24] = biological target: Neu5Ac(a2-3)Gal(b1-3)GalNAc
Summary of the method: as §1

[25] = biological target: Neu5Ac(a2-3)Gal(b1-3)GalNAc6S
Summary of the method: as §1

[26] = biological target: Neu5Ac(a2-3)Gal(b1-3)GlcNAc6S
Summary of the method: as §1

[27] = biological target: Neu5Ac(a2-3)Gal(b1-3)[GlcNAc(b1-6)]GalNAc
Summary of the method: as §1

[28] = biological target: Neu5Ac(a2-3)Gal(b1-3)[Neu5Ac(a2-6)]GalNAc
Summary of the method: as §1

[29] = biological target: Neu5Ac(a2-3)Gal(b1-4)GlcNAc(b1-2)[Neu5Ac(a2-3)Gal(b1-4)GlcNAc(b1-4)]Man(a1-3)[GlcNAc(b1-4)][Neu5Ac(a2-3)Gal(b1-4)GlcNAc(b1-4)Man(a1-6)]Man(b1-4)GlcNAc(b1-4)GlcNAc
Summary of the method: as §1

[30] = biological target: Neu5Ac(a2-3)Gal(b1-4)GlcNAc(b1-3)Gal
Summary of the method: as §1

[31] = biological target: Neu5Ac(a2-3)Gal(b1-4)GlcNAc(b1-6)[Neu5Ac(a2-3)Gal(b1-3)]GalNAc
Summary of the method: as §1

[32] = biological target: Neu5Ac(a2-3)Gal(b1-4)GlcNAc6S
Summary of the method: as §1

[33] = biological target: Neu5Ac(a2-3)Gal(b1-4)[Fuc(a1-3)]GlcNAc(b1-6)[Neu5Ac(a2-3)Gal(b1-3)]GalNAc
Summary of the method: as §1

[34] = biological target: Neu5Ac(a2-3)Gal6S(b1-4)[Fuc(a1-3)]GlcNAc
Summary of the method: as §1

[35] = biological target: Neu5Ac(a2-3)[GalNAc(b1-4)]Gal(b1-4)GlcNAc
Summary of the method: as §1

Neu5Ac(a2-6)Gal = biological target: Neu5Ac(a2-6)Gal
Summary of the method: as §1

[36] = biological target: Neu5Ac(a2-6)Gal(b1-3)GlcNAc(b1-3)[Gal(b1-4)GlcNAc(b1-6)]Gal(b1-4)Glc
Summary of the method: as §1

Neu5Ac(a2-6)Gal(b1-4)Glc = biological target: Neu5Ac(a2-6)Gal(b1-4)Glc
Summary of the method: as §1

[37] = biological target: Neu5Ac(a2-6)Gal(b1-4)GlcNAc(b1-2)Man(a1-3)[Neu5Ac(a2-6)Gal(b1-4)GlcNAc(b1-2)Man(a1-6)]Man(b1-4)GlcNAc(b1-4)[Fuc(a1-6)]GlcNAc
Summary of the method: as §1

[38] = biological target: Neu5Ac(a2-6)Gal(b1-4)GlcNAc(b1-3)Gal(b1-3)GlcNAc
Summary of the method: as §1

[39] = biological target: Neu5Ac(a2-8)Neu5Ac(a2-3)Gal(b1-4)GlcNAc
Summary of the method: as §1

B1: MAL-II (Maackia amurensis), P93248 (protein)
chain: ATSNSKPTQVLLATFLTFFFLLLNNVNSSDELSFTINNFVPNEADLLFQGEASVSSTGVLQLTRVENGQPQQYSVGRALYAAPVRIWDNTTGSVASFSTSFTFVVKAPNPTITSDGLAFFLAPPDSQIPSGRVSKYLGLFNNSNSDSSNQIVAVEFDTYFGHSYDPWDPNYRHIGIDVNGIESIKTVQWDWINGGVAFATITYLAPNKTLIASLVYPSNQTSFIVAASVDLKEILPEWVRVGFSAATGYPTQVETHDVLSWSFTSTLEANSDAATENNVHIARYTA
For B1, the “glycan array binding signal (z-score)” value [1] was -0.182, the “glycan array binding signal (z-score)” value [2] was 0.051 and the “glycan array binding signal (z-score)” value [3] was -0.241. The “glycan array binding signal (z-score)” value [4] was -0.171, the “glycan array binding signal (z-score)” value [5] was -0.266 and the “glycan array binding signal (z-score)” value [6] was -0.177. For the same binder, the “glycan array binding signal (z-score)” value [7] was -0.195, the “glycan array binding signal (z-score)” value [8] was -0.261 and the “glycan array binding signal (z-score)” value [9] was -0.188. The “glycan array binding signal (z-score)” value [10] was 0.244, the “glycan array binding signal (z-score)” value [11] was -0.252 and the “glycan array binding signal (z-score)” value (Gal(a1-4)Gal(b1-4)Glc) was -0.133. For the same binder, the “glycan array binding signal (z-score)” value (Gal(a1-4)Gal(b1-4)GlcNAc) was -0.185, the “glycan array binding signal (z-score)” value [12] was -0.172 and the “glycan array binding signal (z-score)” value [13] was 0.068. The “glycan array binding signal (z-score)” value [14] was -0.263, the “glycan array binding signal (z-score)” value [15] was -0.267 and the “glycan array binding signal (z-score)” value [16] was -0.229. For the same binder, the “glycan array binding signal (z-score)” value [17] was 0.674, the “glycan array binding signal (z-score)” value [18] was -0.23 and the “glycan array binding signal (z-score)” value (Gal3S(b1-3)GalNAc) was 8.15. The “glycan array binding signal (z-score)” value (Gal3S(b1-3)GlcNAc) was 2.09, the “glycan array binding signal (z-score)” value (Gal3S(b1-4)Glc) was 1.81 and the “glycan array binding signal (z-score)” value (Gal3S(b1-4)Glc6S) was 3.27. For the same binder, the “glycan array binding signal (z-score)” value (Gal3S(b1-4)GlcNAc6S) was 6.03, the “glycan array binding signal (z-score)” value [19] was 2.12 and the “glycan array binding signal (z-score)” value (Gal3S4S(b1-4)GlcNAc) was -0.162. For the same binder, the “glycan array binding signal (z-score)” value (Gal3S6S(b1-4)GlcNAc) was -0.222, the “glycan array binding signal (z-score)” value (Gal4S6S(b1-4)GlcNAc) was -0.156 and the “glycan array binding signal (z-score)” value (GalNAc(b1-4)GlcNAc6S) was -0.292. For the same binder, the “glycan array binding signal (z-score)” value [20] was -0.148, the “glycan array binding signal (z-score)” value [21] was -0.159 and the “glycan array binding signal (z-score)” value (Kdn(a2-3)Gal(b1-3)GalNAc) was 3.27. For the same binder, the “glycan array binding signal (z-score)” value [22] was -0.107, the “glycan array binding signal (z-score)” value [23] was -0.337 and the “glycan array binding signal (z-score)” value [24] was 3.54. For the same binder, the “glycan array binding signal (z-score)” value [25] was 5.77, the “glycan array binding signal (z-score)” value [26] was -0.11 and the “glycan array binding signal (z-score)” value [27] was 3.23. The “glycan array binding signal (z-score)” value [28] was 7.48, the “glycan array binding signal (z-score)” value [29] was -0.282 and the “glycan array binding signal (z-score)” value [30] was -0.196. The “glycan array binding signal (z-score)” value [31] was 3.13, the “glycan array binding signal (z-score)” value [32] was -0.215 and the “glycan array binding signal (z-score)” value [33] was 0.889. The “glycan array binding signal (z-score)” value [34] was -0.22, the “glycan array binding signal (z-score)” value [35] was -0.213 and the “glycan array binding signal (z-score)” value (Neu5Ac(a2-6)Gal) was -0.234. For the same binder, the “glycan array binding signal (z-score)” value [36] was -0.18, the “glycan array binding signal (z-score)” value (Neu5Ac(a2-6)Gal(b1-4)Glc) was -0.184 and the “glycan array binding signal (z-score)” value [37] was -0.089. For the same binder, the “glycan array binding signal (z-score)” value [38] was -0.178 and the “glycan array binding signal (z-score)” value [39] was -0.255.
